High-throughput results as filed in PubChem.
In the library only some 4.1% were active in any assay of this set; here they are far more common.
hgDAF-12 ag: hgDAF-12 agonism, primary luciferase screen | HEK293 GAL4-hgDAF12 UAS-luciferase reporter, agonist luminescence; normalized to butyrate control | activation, % at 6.8 µM | actives 1.8% (n = 370,000) | AID 687014;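 active = activation above a cutoff set at the mean of all screened compounds plus 3 SD, cut at about 10% in these data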
DAX1 inh-1: inhibitors of DAX1 repression of SF-1 activated StAR promoter; HEK293T StAR-luciferase reporter, SF-1/DAX-1 repression relief; inhibition, % at 6.8 µM; actives 1.1% (n = 370,000);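 active = inhibition above the mean over all tested compounds plus 3 SD, cut at about 3.6% in these data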;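 also: higher inhibition means more luminescence from relief of DAX-1 repression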
hcDAF12 agonist: activators of H. contortus DAF-12 nuclear receptor; HEK293 hcDAF-12 lit1-tk-luc reporter, luminescence; 0% DMSO, 100% Δ7-dafachronic acid; activation, % at 6.8 µM; actives 1.4% (n = 370,000); AID 652067;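 active = activation above the mean of all tested compounds plus 3 SD, cut at about 5.5% in these data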
ssDAF-12 act: S. stercoralis DAF-12 activation, primary screen | HEK293 ssDAF-12/GRIP1 lit1-tk-luc reporter, luminescence; % of 3 µM dafachronic acid response | activation, % at 6.8 µM | actives 1% (n = 370,000) | AID 652126;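 active = activation above the mean over all tested compounds plus 3 SD, cut at about 0.9% in these data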
DAX1 inh-2: NR0B1 (DAX1) inhibition. AID 504766. P51843. inhibition, % at 6.75 µM. actives 0.99% (n = 340,000). HEK293 Gal4-DAX1 luciferase reporter, luminescence;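 active = inhibition above the mean over all tested compounds plus 3 SD, cut at about 4.2% in these data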;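 also: inhibition shows as a rise in luminescence from relieved DAX1 repression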
Target sequence (P51843 207-470 limits assumed): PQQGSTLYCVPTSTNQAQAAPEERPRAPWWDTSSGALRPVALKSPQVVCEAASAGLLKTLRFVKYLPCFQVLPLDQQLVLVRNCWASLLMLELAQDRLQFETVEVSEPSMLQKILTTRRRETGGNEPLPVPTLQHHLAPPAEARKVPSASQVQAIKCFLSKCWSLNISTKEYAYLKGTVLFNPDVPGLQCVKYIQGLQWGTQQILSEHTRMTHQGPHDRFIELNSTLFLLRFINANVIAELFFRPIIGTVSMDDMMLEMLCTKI
Large screens that a line does not name were inactive.

Cc1ccccc1Cn1cc(COC(=O)N2CCOCC2)nn1	none (no result: DAX1 inh-2)
COC(=O)C1=C(C)N(C)C(=NCc2cc(OC)c(OC)c(OC)c2)NC1c1ccc(Cl)cc1 (centres undefined)	none (no result: DAX1 inh-2)
COc1ccc(NC(=S)c2ccc3ccccc3n2)cc1	none (no result: hgDAF-12 ag, DAX1 inh-1, hcDAF12 agonist, ssDAF-12 act)
O=C(/C=C\Nc1ccccn1)c1ccc(Cl)cc1	DAX1 inh-1 4.2
CCCCNC(=O)C(NC(=O)c1ccc(C(F)(F)F)cc1)C(=O)c1ccccc1 (centres undefined)	ssDAF-12 act 2.4 (no result: DAX1 inh-2)
COc1cccc(N2CCN(C(=O)Cn3c(=O)oc4ccccc43)CC2)c1	DAX1 inh-2 4.3
CCOC(=O)C1CCN(c2cc(=O)n(-c3ccccc3Cl)c(=O)[nH]2)CC1	DAX1 inh-2 4.2
COc1ccccc1N1CCN(/N=C/c2cc(OC)c(O)c(OC)c2)CC1	none
O=C(N/N=C/c1ccc([N+](=O)[O-])cc1)c1cc2ccccc2o1	none
CCc1nnc(NC(=O)CSc2nc3[nH]ncc3c(=O)[nH]2)s1	none
OCC1(CCOc2ccccc2)CCN(Cc2ccc3c(c2)OCCO3)CC1	DAX1 inh-2 4.8
CC1(C)CC(=O)N(Cc2ccccc2)C(=O)C1	DAX1 inh-2 4.5
O=C1CNC(=O)/C(=C/c2ccco2)N1	DAX1 inh-2 4.4
CN(CCO)c1ccc2c(c1)Oc1ccccc1CN(Cc1cn(Cc3ccc(C(F)(F)F)cc3)nn1)S2(=O)=O	none (no result: DAX1 inh-2)
O=C(CCNC(=O)c1ccccc1)N=Nc1c(O)[nH]c2ccccc12	ssDAF-12 act 21 (no result: DAX1 inh-2)
COC(=O)[C@]12C[C@H](CC(=O)NCc3ccccc3)C(=O)N(Cc3ccco3)C1=C[C@H](C(C)(C)C)O[C@@H]2C	none (no result: DAX1 inh-2)
O=C(Nc1cccc(-c2ccc(N3CCOCC3)nn2)c1)c1ccc([N+](=O)[O-])cc1	none
CNc1nc(-c2ccc3c(c2)CCN3C(=O)c2cccc(F)c2)cs1	hgDAF-12 ag 10.7
COc1ccc(C(=O)CC(Sc2ccccc2N)c2ccc(OC)cc2)cc1 (centres undefined)	DAX1 inh-1 4.1
Cc1cc2ccccn2c1C(=O)c1ccc(Cl)cc1	none
O=C(COc1ccccc1)NNc1nc2c(F)cccc2s1	none
CC(=O)Nc1ccc(O)cc1	DAX1 inh-2 5.8
CC(C)Oc1cccc(C(=O)N2CCCC2)c1	ssDAF-12 act 1.1
COC(=O)[C@H](CC(C)C)N(Cc1cn(CC2CCCCC2)nn1)S(=O)(=O)c1ccc(F)cc1Br	none (no result: DAX1 inh-2)
CC1Oc2ccccc2N(CC(=O)NCc2ccc3c(c2)OCO3)C1=O (centres undefined)	hgDAF-12 ag 11
CC(C)(C)NC(=O)C(c1ccccc1F)n1c(=O)c(-c2ccco2)nc2ccccc21 (centres undefined)	DAX1 inh-1 4.3 (no result: DAX1 inh-2)
Cc1[nH]c2ccccc2c1/C=N/NC(=O)c1cccc(F)c1	DAX1 inh-2 7.8
CCc1c(C(=O)C(C)O)c2n3c1CCC[C@@H]3CC2 (some centres undefined)	none (no result: DAX1 inh-1, DAX1 inh-2)
O=C(Nc1ccccn1)C1COc2ccccc2O1 (centres undefined)	none
O=C(CCc1ccccc1)N[C@H]1[C@H](OCc2ccccc2)CCC[C@@]12C(=O)N(Cc1ccccc1)c1ccc(-c3cnccn3)cc12	none (no result: DAX1 inh-2)
CCOc1ccc(OCc2cccc(C(=O)N3CCCC3)c2)cc1	DAX1 inh-1 4.2
Cn1c(-c2cccs2)nc2ccccc21	hgDAF-12 ag 11
O=C(Nc1ccccc1)Nc1nc2ncccn2c1-c1ccc(F)c(F)c1	none (no result: DAX1 inh-2)
O=C(Nc1ccc2c(c1)C(=O)OC2)c1ccc(Cl)cc1Cl	hcDAF12 agonist 5.6
Fc1ccc(F)c(C2=NNC(=NCC3CCCO3)SC2)c1 (centres undefined)	hgDAF-12 ag 11.8
Cc1cc(C(=O)COC(=O)c2cccn2C)c(C)n1Cc1ccco1	DAX1 inh-1 4.1
CCOC(=O)c1c(C)[nH]c(C2=NNC(=Nc3ccccc3)SC2)c1C	none
O=C(COc1ccc(Cl)cc1Cl)Nc1cccc(-c2ccc(N3CCOCC3)nn2)c1	none
C=CCN(CC#CC(=C)C)Cc1ccccc1	none (no result: DAX1 inh-2)
Cc1cccc(C(=O)Nc2ccc3c(c2)ncn3C)c1	hgDAF-12 ag 11
COC(=O)C1=C(C)NC(C)=C(C(=O)OC)C1c1ccc2ccccc2n1	none
N#C/C(=C(/O)CSc1nnc(Cc2cccs2)n1C1CCCCC1)c1nc2ccccc2[nH]1	hcDAF12 agonist 7.1
Cc1ccc(NC(=O)c2cc(N3C(=O)C=CC3=O)ccc2Cl)cc1C	hgDAF-12 ag 11
Cc1ccc(NC(=O)C(C)OC(=O)c2n[nH]c3ccccc23)cc1 (centres undefined)	none
CCCCCCCc1ccc(-c2ccc(O)cc2)nc1	hgDAF-12 ag 11.8
Cc1ccc(S(=O)(=O)N2C[C@H]3[C@H]4C(=O)N(c5ccccc5)C(=O)[C@H]4CC(=O)[C@H]3[C@@H]2c2ccccc2F)cc1	none (no result: DAX1 inh-2)
CCCOc1ccc(C(=O)Nc2ccccc2[N+](=O)[O-])cc1	hgDAF-12 ag 13
FC(F)(F)Oc1ccc(Cn2ccc3ccc(-c4ccc5ccn(Cc6ccc(OC(F)(F)F)cc6)c5c4)cc32)cc1	none (no result: DAX1 inh-2)
O=C(NCCc1ccccc1)c1cnc2ccccc2n1	hgDAF-12 ag 13.0
COC(=O)[C@]12C[C@H](CC(=O)NCc3ccc(OC)c(OC)c3)C(=O)N(Cc3cccc4ccccc34)C1=C[C@H](C(C)C)O[C@@H]2C1CC1	none (no result: DAX1 inh-2)
CC(/C=C/C(=O)c1ccc(C)cc1)=C\c1ccccc1	DAX1 inh-2 5.3
CCOC(=O)CC[C@@]1(C(=O)OCC)C[C@@H](CC(=O)N2CCSCC2)C(=O)N2CCCC=C21	none (no result: DAX1 inh-2)
CCCCCCn1cc(CN2CC(N3CCN(C4CCN(C)CC4)CC3)CS2(=O)=O)nn1 (centres undefined)	DAX1 inh-1 4.4 (no result: DAX1 inh-2)
Fc1c(-c2ccc3ncnc(NCc4cccs4)c3c2)ccc2c1OCO2	none (no result: DAX1 inh-1, DAX1 inh-2)
CCc1cc(C(=O)Nc2nc(-c3ccccn3)cs2)sc1C	DAX1 inh-2 6.7
O=C(OCc1cn(Cc2ccc(F)cc2)nn1)N1CCCC1	none (no result: DAX1 inh-2)
O=C(Nc1ccc(F)cc1)OCc1cn(Cc2cc(F)cc(F)c2)nn1	none (no result: DAX1 inh-2)
CC(C)c1cccc(C(C)C)c1NC(=S)Nc1cccc(Cl)c1	DAX1 inh-2 5.7
O=C(c1cc2c(s1)-c1ccccc1OC2)N1CCN(c2ccccn2)CC1	DAX1 inh-2 5.4
Cc1c(C(N)=O)c(N)c(C(=O)c2ccccc2)n1-c1ccccc1	DAX1 inh-2 5.0
C=CCNC(=O)C1(S(=O)(=O)c2ccccc2)CC=CC1	DAX1 inh-2 5.2
O=C(Nc1ccc(Oc2ccccc2)cc1)C1CCN(c2nnc(-n3cccc3)s2)CC1	none (no result: DAX1 inh-2)
N/C(=N\OC(=O)c1ccco1)c1cccc([N+](=O)[O-])c1	hgDAF-12 ag 13
CCOc1ccc2nc(NC(=O)CS(=O)(=O)c3ccccc3)sc2c1	none
